# Counter-ions that a name gives are not always drawn.
# System: Danio rerio larvae (5 dpf)
# Experiment: combined upward orientation toward moving lines (periods 7-14) minus DMSO control (percentage points); higher = more orientation with moving lines than DMSO larvae
# Conditions: 10 µM; exposure time: 3 h pre-incubation + 3 h imaging
# Method: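 Wild-type 5 dpf zebrafish larvae (n=48 per drug, 96-well plates, 28.5 °C) were exposed to Tocris FDA-approved library compounds at 10 µM (0.1% DMSO) for 3 h before and 3 h during imaging. Images were taken every 6 s during visual (moving coloured lines) and acoustic stimuli, and larvae were tracked with the DeepLabCut-based Z-LaP Tracker. Each behavioural measure is the treated-group mean minus the DMSO vehicle control mean (n=844), in percentage points. This mapping covers compounds with 4-character plate codes.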
row,Structure (SMILES),combined upward orientation toward moving lines
1,OC(CNCC(O)C1CCc2cc(F)ccc2O1)C1CCc2cc(F)ccc2O1 (stereo not given) [Nebivolol hydrochloride],-7.15
2,CCCN(CCc1cccs1)[C@H]1CCc2c(O)cccc2C1 [Rotigotine hydrochloride],-7.46
3,Nc1cccc2c1CN(C1CCC(=O)NC1=O)C2=O (stereo not given) [Lenalidomide],2.56
4,CCOC(=O)C1=C(C)NC(C)=C(C(=O)OC)C1c1cccc(Cl)c1Cl (stereo not given) [Felodipine],-3.05
5,CCCCc1nc(Cl)c(CO)n1Cc1ccc(-c2ccccc2-c2nnn[nH]2)cc1 [Losartan potassium],-9.02
6,O=C(O)CCCc1ccccc1 [Sodium 4-Phenylbutyrate],-3.45
7,Cc1cccc(CN2CCN(C(c3ccccc3)c3ccc(Cl)cc3)CC2)c1 (stereo not given) [Meclizine dihydrochloride],-2.56
8,C=CC(=O)N1CCC[C@@H](n2nc(-c3ccc(Oc4ccccc4)cc3)c3c(N)ncnc32)C1 [Ibrutinib],-3.41
9,CCCc1nc2c(C)cc(-c3nc4ccccc4n3C)cc2n1Cc1ccc(-c2ccccc2C(=O)O)cc1 [Telmisartan],-1.92
10,CN/C(=N\CCSCc1nc[nH]c1C)NC#N [Cimetidine],-0.665
11,CCOc1nc2cccc(C(=O)O)c2n1Cc1ccc(-c2ccccc2-c2noc(=O)[nH]2)cc1 [Azilsartan],1.61
12,COc1cc2nc(N3CCN(C(=O)c4ccco4)CC3)nc(N)c2cc1OC [Prazosin hydrochloride],-10.6
13,Cc1cn([C@H]2C=C[C@@H](CO)O2)c(=O)[nH]c1=O [Stavudine],-0.971
14,O=C1CCc2cc(OCCCCc3nnnn3C3CCCCC3)ccc2N1 [Cilostazol],-4.64
15,Nc1ncn([C@@H]2O[C@H](CO)[C@@H](O)[C@H]2O)c(=O)n1 [5-Azacytidine],2.4
16,CN1CCC[C@@H]1Cc1c[nH]c2ccc(CCS(=O)(=O)c3ccccc3)cc12 [Eletriptan hydrobromide],-1.33
17,COc1c(C)c2c(c(O)c1C/C=C(\C)CCC(=O)OCCN1CCOCC1)C(=O)OC2 [Mycophenolate mofetil],4.45
18,CC(=O)Oc1ccccc1C(=O)O [Aspirin],-3.93
19,CN1CCN(CCCN2c3ccccc3Sc3ccc(Cl)cc32)CC1 [Prochlorperazine dimaleate],0.242
20,CCOC(=O)[C@H](CCc1ccccc1)N[C@@H](C)C(=O)N1[C@H](C(=O)O)C[C@@H]2CCC[C@@H]21 [Ramipril],-5.05

row,Structure (SMILES),combined upward orientation toward moving lines
1,Nc1nc(F)nc2c1ncn2[C@@H]1O[C@H](CO)[C@@H](O)[C@@H]1O [Fludarabine],-6.81
2,N[C@@H]1[C@H]2CN(c3nc4c(cc3F)c(=O)c(C(=O)O)cn4-c3ccc(F)cc3F)C[C@@H]12 [Trovafloxacin mesylate],-3.7
3,NC(=O)c1ncn([C@@H]2O[C@H](CO)[C@@H](O)[C@H]2O)n1 [Ribavirin],-1.89
4,Nc1nc2[nH]cc(CCc3ccc(C(=O)N[C@@H](CCC(=O)O)C(=O)O)cc3)c2c(=O)[nH]1 [Pemetrexed],-1.85
5,CCCCC(=O)N(Cc1ccc(-c2ccccc2-c2nnn[nH]2)cc1)[C@H](C(=O)O)C(C)C [Valsartan],2.9
6,CC(C)c1nc(N(C)S(C)(=O)=O)nc(-c2ccc(F)cc2)c1/C=C/[C@@H](O)C[C@@H](O)CC(=O)O [Rosuvastatin calcium],4.67
7,Cc1ccsc1C(=CCCN1CCC[C@@H](C(=O)O)C1)c1sccc1C [Tiagabine hydrochloride],13.4
8,CC(C)C(=O)Nc1ccc([N+](=O)[O-])c(C(F)(F)F)c1 [Flutamide],-15.3
9,OCCOCCN1CCN(C2=Nc3ccccc3Sc3ccccc32)CC1 [Quetiapine hemifumarate],-3.4
10,CCN(CC)CCNC(=O)c1c(C)[nH]c(/C=C2\C(=O)Nc3ccc(F)cc32)c1C [Sunitinib malate],-5.61
11,COc1cccc2c1C(=O)c1c(O)c3c(c(O)c1C2=O)C[C@@](O)(C(=O)CO)C[C@@H]3O[C@H]1C[C@H](N)[C@H](O)[C@H](C)O1 [Doxorubicin hydrochloride],-1.38
12,CN(C)CCc1c[nH]c2ccc(Cn3cncn3)cc12 [Rizatriptan benzoate],-1.53
13,CCc1c2c(nc3ccc(OC(=O)N4CCC(N5CCCCC5)CC4)cc13)-c1cc3c(c(=O)n1C2)COC(=O)[C@]3(O)CC,-3.82
14,Cn1cnc([N+](=O)[O-])c1Sc1ncnc2[nH]cnc12 [Azathioprine],0.321
15,CC(c1cc2ccccc2s1)N(O)C(N)=O (stereo not given) [Zileuton],-7.03
16,Nc1ncn([C@H]2C[C@H](O)[C@@H](CO)O2)c(=O)n1 [Decitabine],-6.22
17,COc1ccc([C@@H]2Sc3ccccc3N(CCN(C)C)C(=O)[C@@H]2OC(C)=O)cc1 [Diltiazem hydrochloride],-1.58
18,Cc1ccc(NC(=O)c2ccc(CN3CCN(C)CC3)cc2)cc1Nc1nccc(-c2cccnc2)n1 [Imatinib mesylate],-1.28
19,CCOC(=O)[C@H](CCc1ccccc1)N[C@H]1CCc2ccccc2N(CC(=O)O)C1=O [Benazepril hydrochloride],-4.13
20,CCOC(=O)C1=C(COCCN)NC(C)=C(C(=O)OC)C1c1ccccc1Cl (stereo not given) [Amlodipine besylate],0.386

# — the supplement of paper PMC9950053
